Screens deposited in PubChem BioAssay by The Scripps Research Institute Molecular Screening Center.
AHR activator – activates the human aryl hydrocarbon receptor; P35869; AHR-responsive luciferase reporter cells, luminescence; activation, % at 5 µM; actives 2.5% (n = 320,000); AID 2796; in the data active = activation above about 47%
hgDAF-12 ag – hgDAF-12 agonism, primary luciferase screen | HEK293 GAL4-hgDAF12 UAS-luciferase reporter, agonist luminescence; normalized to butyrate control | AID 687014 | actives 1.8% (n = 370,000) | activation, % at 6.8 µM;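 active = activation above a cutoff set at the mean of all screened compounds plus 3 SD, cut at about 10% in these data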
hcDAF12 agonist – H. contortus DAF-12 activation, primary screen; activation, % at 6.8 µM; actives 1.4% (n = 370,000); HEK293 hcDAF-12 lit1-tk-luc reporter, luminescence; 0% DMSO, 100% Δ7-dafachronic acid;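 active = activation above the mean of all tested compounds plus 3 SD, cut at about 5.5% in these data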
ssDAF12 agonist – S. stercoralis DAF-12 activation, primary screen; activation, % at 6.8 µM; HEK293 ssDAF-12/GRIP1 lit1-tk-luc reporter, luminescence; % of 3 µM dafachronic acid response; actives 1% (n = 370,000);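 active = activation above the mean over all tested compounds plus 3 SD, cut at about 0.9% in these data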
DAX1 inh-1 – inhibits human nuclear receptor DAX1. P51843. HEK293 Gal4-DAX1 luciferase reporter, luminescence. inhibition, % at 6.75 µM. actives 0.99% (n = 340,000). AID 504766;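 active = inhibition above the mean over all tested compounds plus 3 SD, cut at about 4.2% in these data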;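 note: inhibition shows as a rise in luminescence from relieved DAX1 repression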
Target sequence (P51843 207-470 limits assumed): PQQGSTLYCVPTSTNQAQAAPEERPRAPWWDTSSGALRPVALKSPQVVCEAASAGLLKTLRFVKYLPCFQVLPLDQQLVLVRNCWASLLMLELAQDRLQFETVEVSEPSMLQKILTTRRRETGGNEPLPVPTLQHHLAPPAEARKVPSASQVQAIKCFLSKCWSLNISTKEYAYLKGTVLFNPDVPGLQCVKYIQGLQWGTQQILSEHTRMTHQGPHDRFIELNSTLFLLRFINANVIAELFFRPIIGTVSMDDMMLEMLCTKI
DAX1 inh-2 – blocks DAX1 repression of SF-1 activated StAR promoter | HEK293T StAR-luciferase reporter, SF-1/DAX-1 repression relief | inhibition, % at 6.8 µM | actives 1.1% (n = 370,000);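 active = inhibition above the mean over all tested compounds plus 3 SD, cut at about 3.6% in these data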;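 note: higher inhibition means more luminescence from relief of DAX-1 repression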
AHR act confirm – confirmation of human aryl hydrocarbon receptor activators; shares compounds with AHR activator; human cells, AHR-responsive luciferase reporter, luminescence; activation, % at 9 µM; actives 87% (n = 2,300); in the data active = activation above about 49%;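 note: HepG2 hepatoma cells carrying a DRE-driven firefly luciferase reporter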
PXR act counter – activates human PXR in AHR activator counter-screen. cell-based PXR reporter, luciferase luminescence. activation, % at 11.6 µM. shares compounds with AHR activator. actives 88% (n = 2,300); in the data active = activation above about 11%;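 note: human hepatoma DPX-2 cells expressing full-length human PXR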
Numbers stand for hits; – = inactive; · = no result given; + = active, no number. Hits are enriched below; roughly 5.7% of the tested compounds scored in any of these assays.

SMILES	AHR activator	hgDAF-12 ag	hcDAF12 agonist	ssDAF12 agonist	DAX1 inh-1	DAX1 inh-2	AHR act confirm	PXR act counter
O=C(CCN1CCc2ccccc2C1)Nc1ccc(F)c(F)c1	–	–	–	–	–	–	·	·
O=C(NCCN1C(=O)C2C3C=CC(C3)C2C1=O)N1CCCCC1 (centres undefined)	92	–	–	–	–	–	–	21
O=C(Nc1ccccc1C(=O)Nc1ccc(Cl)cc1)c1cccnc1	85.9	–	–	–	–	–	55.7	31.4
CSC(=NC#N)N1CCN(c2cccc(Cl)c2)CC1	115	–	–	–	–	–	–	41
C/C(=N/NC(=O)CNc1ccc(C)cc1)c1ccc(Br)s1	82.9	–	–	–	–	–	60.8	15.2
O=C(CN1c2cccc3cccc(c23)S1(=O)=O)NC1CCCCC1	–	–	–	–	–	–	·	·
NNC(=O)Cc1cc(=O)[nH][nH]1	·	–	–	–	–	–	·	·
O=C(Nc1cccc(-c2csc(Nc3ccc(Cl)cc3)n2)c1)c1cccc(C(F)(F)F)c1	106	–	–	–	–	–	–	25
O=C(NC(=S)Nc1cccc(F)c1)c1cccc([N+](=O)[O-])c1	96	–	–	–	–	–	–	30
O=C(NC(=S)Nc1ccc(CN2CCOCC2)cc1)c1ccc(-c2cccc(Cl)c2)o1	90	–	–	–	–	–	67	20
COc1ccc(NC(=O)c2ccc3nc[nH]c3c2)cc1	80	–	–	–	–	–	79	19
Cn1nnc2cc(C(=O)NC3CC3)ccc21	–	–	–	–	–	–	·	·
C/C(=N/NC(=S)Nc1cccc(C)c1)c1cccc([N+](=O)[O-])c1	106	–	–	–	–	–	83	100
COP(=O)(/C=C/c1ccccc1)C(O)c1ccc(F)cc1 (centres undefined)	–	–	–	–	–	–	·	·
NS(=O)(=O)c1ccc(CCNC(=O)c2ccc(=O)[nH]c2)cc1	–	–	–	–	–	–	·	·
Cc1cc(C)nc(Nc2ncc(O)n2-c2ccccc2)n1	90	–	–	–	–	–	61	·
CC1CCc2sc(C(=O)N=Nc3c(O)[nH]c4ccccc34)cc2C1 (centres undefined)	84	·	·	·	·	·	103	–
Cc1cc(C)nc(CCNC(=O)CC2C(=O)NCCN2Cc2ccc(F)cc2Cl)n1 (centres undefined)	–	–	–	–	–	–	·	·
CC(=O)Nc1sc(-c2ccc(Cl)cc2)nc1-c1ccccc1	92.1	–	–	–	–	–	–	15.8
O=C(Nc1cccc(S(=O)(=O)N2CCOCC2)c1)c1ccco1	–	–	–	–	–	–	·	·
CSC[C@H](NC(=O)Cc1c(C)c2cc3c(C)c(C)oc3cc2oc1=O)C(=O)N[C@@H](Cc1ccccc1)C(=O)O	–	·	·	·	–	·	·	·
Cn1cc(C(=O)Nc2ccc(Cl)cc2)c(C(F)(F)F)n1	107	–	–	–	–	–	101	27
CN1CCN(CC(=O)N(Cc2c(C#N)c3ccccc3n2C)c2ccccc2)CC1	–	–	–	–	–	–	·	·
O=c1c(-c2ccccc2)n[nH]c2ccccc12	117	11	–	–	–	–	81	26
CCCc1cc2c(=O)c(-c3ccc4c(c3)OCCO4)c(C)oc2cc1OS(C)(=O)=O	–	–	–	–	–	–	·	·
SMILES	AHR activator	hgDAF-12 ag	hcDAF12 agonist	ssDAF12 agonist	DAX1 inh-1	DAX1 inh-2	AHR act confirm	PXR act counter
O=C(Nc1ccccc1)N1CCN(Cc2ccc(Cl)cc2)CC1	–	–	–	–	–	–	·	·
C/C(=N\NC(=S)NC(C)C)c1ccc(-n2ccnc2)cc1	122	–	–	–	–	–	77	14
C=CCOn1c(=O)c(-c2ccc(Cl)cc2)[n+]([O-])c2ccccc21	·	–	–	–	–	–	·	·
FC(F)(F)c1nnc(-c2ccccc2)nc1N1CCCC1	85	–	–	–	–	–	131	52
O=C1c2cccc3cccc(c23)C(=O)N1CCCSc1ncn[nH]1	101	–	–	–	–	–	88	57
COc1ccc(Cl)cc1NC(=O)C/C(C)=N/NC(=O)c1ccccc1[N+](=O)[O-]	–	–	–	–	–	–	·	·
FC(F)(F)c1ccc(Cl)c(NC(=S)N/N=C/c2ccccc2C(F)(F)F)c1	105	–	–	–	–	–	55	74
COC(=O)Nc1nnc(-c2ccccc2OC)s1	107	–	–	–	–	–	140	17
COc1cc(NC(=S)Nc2cccnc2)cc(OC)c1	116	–	–	–	–	–	65	23
CCc1nc(SCc2nc3ccccc3[nH]2)c2oc3ccccc3c2n1	–	–	–	–	–	–	·	·
O=C(N/N=C/c1ccc(-c2ccccc2[N+](=O)[O-])o1)c1cncc(Br)c1	83	–	–	–	–	–	76	·
Cc1[nH]c2ccccc2c1C(=O)COC(=O)c1cccc(S(=O)(=O)N2CCCCC2)c1	–	–	–	–	–	–	·	·
CCn1cc(CN2CCC(C(=O)Nc3cccc(-c4cscn4)c3)CC2)cn1	–	–	–	–	–	–	·	·
CSc1ccccc1OCc1cc(C(=O)N(C)C(C)c2ccccn2)no1 (centres undefined)	·	–	–	–	–	–	·	·
O=C(NC1CCCC1)c1cc2c(ccc3ccccc32)o1	112	11	–	–	–	–	66	·
Cc1cc(-c2c(C)[nH]n(-c3ccccc3)c2=O)n(-c2ccccc2)n1	–	–	–	–	–	–	·	·
O=C(O)c1ccc(Nc2ncnc3scc(-c4ccccc4)c23)cc1	–	–	–	–	–	–	·	·
O=C(N/N=C/c1cccc(O)c1)c1ccc(COc2ccc3c(c2)CCC3)o1	118	–	–	–	–	–	64	19
CC(=O)N1CC=C2C(C#N)=C(N)C(C#N)(C#N)C(CCc3ccccc3)C2C1 (centres undefined)	80	–	–	–	–	–	73	24
ONC(=Nc1ccccc1Cl)c1ccccc1Cl	–	–	–	–	–	–	·	·
COc1ccc(OC)c(NC(=O)c2cc3c(=O)n4ccccc4nc3n2C)c1	–	–	–	–	–	–	·	·
O=c1c2ccccc2nc2sc3ccccc3n12	113	–	–	–	–	–	155	14
C=CCNC(=O)CCC(=O)NNc1nc2ccccc2c2nc(-c3ccccc3)nn12	100	–	–	–	–	–	61	13
O=c1cccccc1NN=C1CCCCCC1	–	–	–	–	–	–	·	·
Cc1ccc(C(=O)Nc2ccc3c(c2)OCO3)cc1S(=O)(=O)N1CCCC1	82	–	–	–	–	–	70	218
Cc1ccc(-c2nc3cccnc3s2)cc1NS(=O)(=O)c1ccc2c(c1)OCCO2	105	–	–	–	–	–	73	104
